Drawing on PubChem BioAssay (EPA / NIEHS), this text covers outcome and AC50 for 14 compounds.

The target of assay [1] is Transcriptional activator Myb (Homo sapiens) (UniProt P10242). The assay is described as follows: ATG_Myb_CIS: Attagene CIS-FACTORIAL HepG2 Assay for human Myeloblastosis (Myb) Proto-Oncogene Transcription Factor (AID 2282986). Particulars: HepG2 Attagene CIS-FACTORIAL Myb reporter transcription; actives raise or lower the signal. The method, boiled down: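 Fluorescence signals from capillary electrophoresis of RT-PCR-amplified reporter cDNA give the read-out. Cells: HepG2 transfected with multiple cis-regulated reporter units. Exposure lasts 24 hours; DMSO defines baseline for gain or loss of signal.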
Transcriptional activator Myb (Homo sapiens), sequence (P10242 whole entry, looked up): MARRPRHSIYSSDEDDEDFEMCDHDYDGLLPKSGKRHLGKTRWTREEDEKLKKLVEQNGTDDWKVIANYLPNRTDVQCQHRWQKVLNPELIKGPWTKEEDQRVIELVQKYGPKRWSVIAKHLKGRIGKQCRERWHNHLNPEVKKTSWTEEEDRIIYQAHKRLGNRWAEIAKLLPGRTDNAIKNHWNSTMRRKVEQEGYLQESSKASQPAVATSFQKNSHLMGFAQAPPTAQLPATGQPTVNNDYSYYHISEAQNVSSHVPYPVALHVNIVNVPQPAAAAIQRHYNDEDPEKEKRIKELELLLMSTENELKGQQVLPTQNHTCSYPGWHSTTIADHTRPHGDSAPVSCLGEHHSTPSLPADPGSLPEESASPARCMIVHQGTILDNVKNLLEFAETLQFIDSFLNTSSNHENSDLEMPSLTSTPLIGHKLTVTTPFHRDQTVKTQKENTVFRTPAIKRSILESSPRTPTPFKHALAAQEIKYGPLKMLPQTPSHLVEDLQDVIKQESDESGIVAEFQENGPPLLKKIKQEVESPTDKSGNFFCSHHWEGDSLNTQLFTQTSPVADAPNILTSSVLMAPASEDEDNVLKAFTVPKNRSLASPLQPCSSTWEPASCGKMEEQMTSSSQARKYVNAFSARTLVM

Assay [2] concerns the target Nuclear respiratory factor 1 (Homo sapiens) (UniProt Q16656). As to the kind of experiment: ATG_NRF1_CIS: Attagene CIS-FACTORIAL HepG2 Assay for human Nuclear Respiratory Factor 1 (NRF1) Orphan Gene (AID 2282987). The settings on record: HepG2 NRF1 cis-element reporter, Attagene multiplex; actives raise or lower the signal. Summed up: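 Transcriptional reporter readout, one component of a 52-endpoint multiplexed HepG2 panel. Exposure 24 h; mRNA detected via RT-PCR and fluorescent capillary electrophoresis; fitting in both directions against DMSO.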

Assay [3] is described as follows: ATG_NFI_CIS: Attagene CIS-FACTORIAL HepG2 Assay for human Nuclear Factor I (NFI) (AID 2282989). The settings on record: HepG2 cis-regulatory reporter, NFI response element transcription; actives raise or lower the signal. Summed up: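 Multiplexed cis-reporter system in human HepG2 cells reports native TF activity as reporter mRNA induction 24 h post-dose. Fragments labelled with 6-FAM, HpaI-digested and resolved by capillary electrophoresis; activity fitted both directions versus DMSO.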

The target of assay [4] is Myc proto-oncogene protein (Homo sapiens) (UniProt P01106). As to the kind of experiment: ATG_Myc_CIS: Attagene CIS-FACTORIAL HepG2 Assay for human Myelocytomatosis (Myc) Proto-Oncogene Transcription Factor (AID 2282990). Particulars: HepG2, Attagene cis-reporter transcription factor activity; actives raise or lower the signal. Summed up:
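Read-out: fluorescent reporter mRNA fragments resolved by capillary electrophoresis after RT-PCR. Human HepG2 liver cells carried transfected cis-element reporter units and were dosed for 24 h. Gain or loss of signal fitted relative to DMSO baseline.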

Assay [5] in a line: ATG_NF_kB_CIS: Attagene CIS-FACTORIAL HepG2 Assay for human Nuclear Factor Kappa B (NF-kB) (AID 2282991). The settings on record: HepG2 Attagene cis-factorial NF-kB reporter mRNA; actives raise or lower the signal. The method, boiled down: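 HepG2, transient multi-reporter transfection, cis promoter elements (endogenous TFs). 24 h exposure. Total RNA → RT → PCR → 6-FAM label → HpaI → CE. Gain/loss vs DMSO.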

A short description of assay [6]: ATG_Oct_MLP_CIS: Attagene CIS-FACTORIAL HepG2 Assay for human Octamer-Binding Transcription Factor (Oct) (AID 2282993). Particulars: HepG2 Attagene cis-factorial Oct reporter, mRNA; actives raise or lower the signal. The method, boiled down:
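After 24 h compound exposure, transfected HepG2 cells were lysed for total RNA; reporter-specific cDNA was PCR-amplified, fluorescently labelled and sized by capillary electrophoresis. Bidirectional curve fitting used DMSO as baseline.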

Assay [7] deals with Cellular tumor antigen p53 (Homo sapiens) (UniProt P04637). The assay is described as follows: ATG_p53_CIS: Attagene CIS-FACTORIAL HepG2 Assay for human p53 Transcription Factor (AID 2282994). The settings on record: HepG2 p53 cis-element reporter, Attagene mRNA; actives raise or lower the signal. Summed up:
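Transiently transfected HepG2 (multiple cis reporter transcription units); exposure 24 h; reporter RNA via RT-PCR, 6-FAM extension, 2 h HpaI digest at 37 C, CE detection; DMSO baseline.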

Assay [8] in a line: BSK_3C_TissueFactor: BioMAP Diversity Plus: 3C Assay for Tissue Factor Biomarker Activity (AID 2282997). The settings on record: BioMAP 3C HUVEC, tissue factor biomarker readout; actives raise or lower the signal. The method, boiled down: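 Cells used were primary human umbilical vein endothelial cells. They were dosed with chemical, and after 24 h Tissue Factor was quantified by ELISA. Curves were fitted bidirectionally with DMSO as baseline.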

Assay [9] can be described thus: BSK_3C_uPAR: BioMAP Diversity Plus: 3C Assay for Urokinase-type plasminogen activator receptor (uPAR) Biomarker Activity (AID 2282998). The settings on record: BioMAP 3C HUVEC, uPAR biomarker ELISA; actives raise or lower the signal. Summed up: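 Values derive from bidirectional curve fitting relative to DMSO, which served as baseline of activity. uPAR was measured by ELISA in human umbilical vein endothelial primary cultures 24 h after compound addition.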

A short description of assay [10]: ATG_NRF2_ARE_CIS: Attagene CIS-FACTORIAL HepG2 Assay for human Nuclear Factor Erythroid 2 Related Factor 2 (NFR2) response to Antioxidant Response Elements (ARE) (AID 2282992).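 On AC50: reporter mRNA level measured by RT-PCR and capillary electrophoresis fluorescence.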 The settings on record: HepG2 Attagene ARE/NRF2 reporter, transcription factor activity; actives raise or lower the signal. Summed up:
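Fluorescence intensity of reporter-specific cDNA fragments, separated by capillary electrophoresis, reflects mRNA induction in transfected HepG2 cells at 24 h. Activity is fitted bidirectionally, DMSO serving as baseline.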

Values joined by “and” are separate entries in the source; they are usually repeats but may differ in a detail not shown here. Equal entries are not always repeated. A structure can be active in one record and inactive in another. Active and inactive are the calls of the source. How the source made its calls: active means hit-call score of the fitted dose curve at least 0.9, where 1 is the maximum; inactive means score below 0.9.

Cellular tumor antigen p53 (Homo sapiens), sequence (P04637 whole entry, looked up): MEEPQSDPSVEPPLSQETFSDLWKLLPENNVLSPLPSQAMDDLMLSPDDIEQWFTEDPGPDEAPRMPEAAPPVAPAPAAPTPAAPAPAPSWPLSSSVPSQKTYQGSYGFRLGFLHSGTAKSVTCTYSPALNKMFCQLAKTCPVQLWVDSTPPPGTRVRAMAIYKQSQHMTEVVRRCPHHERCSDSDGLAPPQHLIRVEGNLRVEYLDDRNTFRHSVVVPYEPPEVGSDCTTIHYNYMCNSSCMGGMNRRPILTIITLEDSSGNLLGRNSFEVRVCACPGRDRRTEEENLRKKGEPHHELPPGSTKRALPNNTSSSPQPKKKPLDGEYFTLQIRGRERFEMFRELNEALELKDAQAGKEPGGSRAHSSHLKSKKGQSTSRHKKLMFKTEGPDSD
Myc proto-oncogene protein (Homo sapiens), sequence (P01106 whole entry, looked up, the tested form may be a part): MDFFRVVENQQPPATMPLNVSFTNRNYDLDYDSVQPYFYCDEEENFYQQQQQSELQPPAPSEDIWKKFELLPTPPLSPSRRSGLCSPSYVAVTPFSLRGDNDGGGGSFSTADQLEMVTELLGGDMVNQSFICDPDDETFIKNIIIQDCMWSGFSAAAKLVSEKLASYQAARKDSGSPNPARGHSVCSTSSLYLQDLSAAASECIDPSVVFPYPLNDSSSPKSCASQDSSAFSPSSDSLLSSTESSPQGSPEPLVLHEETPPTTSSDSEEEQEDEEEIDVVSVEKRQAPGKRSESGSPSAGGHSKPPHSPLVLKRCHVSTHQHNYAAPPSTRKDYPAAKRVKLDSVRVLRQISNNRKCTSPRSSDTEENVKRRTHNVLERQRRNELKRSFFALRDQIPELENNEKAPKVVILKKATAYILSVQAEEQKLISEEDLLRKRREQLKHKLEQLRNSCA
Nuclear respiratory factor 1 (Homo sapiens), sequence (Q16656 whole entry, looked up): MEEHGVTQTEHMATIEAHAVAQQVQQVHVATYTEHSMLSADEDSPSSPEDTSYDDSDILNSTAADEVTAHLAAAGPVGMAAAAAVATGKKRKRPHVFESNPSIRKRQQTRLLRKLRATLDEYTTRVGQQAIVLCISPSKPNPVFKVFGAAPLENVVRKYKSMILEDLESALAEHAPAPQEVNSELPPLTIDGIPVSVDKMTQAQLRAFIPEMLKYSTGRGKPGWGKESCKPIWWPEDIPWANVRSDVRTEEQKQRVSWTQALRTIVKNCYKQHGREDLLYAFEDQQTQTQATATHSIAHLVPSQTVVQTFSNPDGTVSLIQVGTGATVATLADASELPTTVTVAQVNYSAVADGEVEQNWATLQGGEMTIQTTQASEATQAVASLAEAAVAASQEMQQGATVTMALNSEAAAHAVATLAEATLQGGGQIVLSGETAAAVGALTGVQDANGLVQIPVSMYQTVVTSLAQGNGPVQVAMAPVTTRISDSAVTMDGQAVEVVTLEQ

With `C=CCC1=C(C)C(OC(=O)C2C(C=C(C)C)C2(C)C)CC1=O` (stereo not given), the call in assay [1], in assay [2], in assay [3], in assay [4], in assay [5] and in assay [6] was inactive. In assay [7], the call was inactive. Moreover, the AC50 (usually the midpoint of the concentration-response curve, whichever way the signal moves) is 136 µM (active) and 144 µM (active) in [2]; 61.6 µM (active) [middle of 5 runs] in assay [3]; 43.2 µM (active) and 105 µM (active) in assay [5]; 47.5 µM (active) [middle of 5 runs] in assay [6]; 170 µM (active) and 86.4 µM (active) in assay [7]; 34 µM (active) [middle of 4 runs] in [8]. Besides, the AC50 in [9] was 35.3 µM (active) [middle of 4 runs].
In the case of `CCOP(=S)(OCC)SCn1c(=O)oc2cc(Cl)ccc21`, the outcome in assay [1], in [2], in assay [3], in assay [4], in assay [7] and in assay [8] was inactive. The outcome in [9] was inactive. The AC50 was 16 µM (active) in [10] and 14.1 µM (active) in assay [6].
With `CON(C)C(=O)Nc1ccc(Cl)c(Cl)c1`, the compound was called inactive in [1], in [2], in assay [3], in assay [4], in assay [5] and in [6]. For the same compound, the compound was called inactive in assay [7], in [8] and in [9]. Further, the AC50 in [10] is 27.8 µM (active) [middle of 4 runs].
Turning to `COP(=S)(OC)Oc1nc(Cl)c(Cl)cc1Cl`, the compound was called inactive in assay [1], in [2], in assay [3], in assay [4], in assay [6] and in [7]. The result in assay [8] and in assay [9] was inactive. The AC50 in assay [10] is 26.2 µM (active).
For the compound `CC1COC(Cn2cncn2)(c2ccc(Oc3ccc(Cl)cc3)cc2Cl)O1` (stereo not given), the result in [1], in assay [2], in assay [3], in [4] and in assay [7] was inactive. Further, the AC50 is 1.88 µM (active) in assay [10], 2.45 µM (active) in assay [6], 31.5 µM (active) in assay [8] and 28.4 µM (active) in assay [9].
As for `CC1=C(C(=O)Nc2ccccc2)SCCO1`, the call in assay [1], in assay [2], in [3], in assay [4], in [6] and in assay [7] was inactive. For the same compound, the result in assay [8] and in [9] was inactive. Further, the AC50 in [10] was 16.6 µM (active).
For `CC(C)C1(C)N=C(c2nc3ccccc3cc2C(=O)O)NC1=O` (stereo not given), the call in assay [1], in assay [2], in assay [3], in assay [4], in assay [5] and in assay [10] was inactive. In addition, the call in assay [6], in assay [7], in [8] and in assay [9] was inactive.
In the case of `N#Cc1nn(-c2c(Cl)cc(C(F)(F)F)cc2Cl)c(N)c1S(=O)C(F)(F)F` (stereo not given), the compound was called inactive in assay [1], in [2], in assay [3], in assay [4], in assay [10] and in [6]. Besides, the compound was classed as inactive in assay [7] and in assay [8]. The AC50 in [10] is 5.51 µM (active); in [6], 10.2 µM (active); in assay [9], 22 µM (active).
`C=CCC1=C(C)[C@@H](OC(=O)[C@@H]2[C@@H](C=C(C)C)C2(C)C)CC1=O`: the result in assay [1], in [2], in [3], in assay [4], in assay [5] and in assay [7] was inactive. Besides, the concentration at half-maximal activity (AC50) in assay [10] was 2.64 µM (active); in assay [6], 9.45 µM (active); in [8], 18.8 µM (active); in assay [9] it was 36.6 µM (active).
As for `CCON=C(CC)C1=C(O)CC(c2c(C)cc(C)cc2C)CC1=O` (stereo not given), the result in assay [1], in assay [2], in assay [3], in assay [4], in assay [5] and in [10] was inactive. Further, the compound was called inactive in assay [6], in assay [7], in assay [8] and in assay [9].
Take `CCCN(CCC)c1c([N+](=O)[O-])cc(S(N)(=O)=O)cc1[N+](=O)[O-]`: the outcome in [1], in [2], in [3], in assay [4], in assay [5] and in assay [10] was inactive. In assay [6], the result was inactive. Further, the figures for the AC50 in assay [8] and in assay [9] were 34.7 µM (active) [middle of 4 runs] and 31.8 µM (active) [middle of 4 runs], respectively.
On to `CC(Oc1ccc(Cl)cc1Cl)C(=O)O` (stereo not given), for which the outcome in assay [1], in [2], in assay [3], in assay [4], in assay [5] and in assay [10] was inactive. In addition, the outcome in assay [6], in assay [7], in assay [8] and in assay [9] was inactive.
`COP(N)(=O)SC` (stereo not given): the outcome in [1], in assay [2], in assay [3], in assay [4], in assay [5] and in assay [10] was inactive. For the same compound, the compound was classed as inactive in assay [6], in assay [7], in assay [8] and in assay [9].
Regarding `O=C(O)COc1nc(Cl)c(Cl)cc1Cl`, the compound was called inactive in assay [1], in [2], in [3], in assay [4], in assay [5] and in [6]. Also, the call in assay [7], in assay [8] and in assay [9] was inactive. For the same compound, the AC50 in assay [10] is 19.1 µM (active).
